High-throughput results from PubChem.
FLuc modulator: inhibits or activates purified firefly luciferase, miR-21 counter-screen; purified FLuc, Km substrates, luminescence inhibition; Potency, µM (highest dose often 57.5 µM), for inactives: at the highest dose activity change, negative = inhibition, most hits filed as inhibitors; actives 6.9% (n = 360,000); P08659;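 also: plate controls were vehicle for no effect and reference inhibitor for full effect; nearly all actives have a fitted effect of over 55% in size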
Target sequence (P08659 whole entry, looked up): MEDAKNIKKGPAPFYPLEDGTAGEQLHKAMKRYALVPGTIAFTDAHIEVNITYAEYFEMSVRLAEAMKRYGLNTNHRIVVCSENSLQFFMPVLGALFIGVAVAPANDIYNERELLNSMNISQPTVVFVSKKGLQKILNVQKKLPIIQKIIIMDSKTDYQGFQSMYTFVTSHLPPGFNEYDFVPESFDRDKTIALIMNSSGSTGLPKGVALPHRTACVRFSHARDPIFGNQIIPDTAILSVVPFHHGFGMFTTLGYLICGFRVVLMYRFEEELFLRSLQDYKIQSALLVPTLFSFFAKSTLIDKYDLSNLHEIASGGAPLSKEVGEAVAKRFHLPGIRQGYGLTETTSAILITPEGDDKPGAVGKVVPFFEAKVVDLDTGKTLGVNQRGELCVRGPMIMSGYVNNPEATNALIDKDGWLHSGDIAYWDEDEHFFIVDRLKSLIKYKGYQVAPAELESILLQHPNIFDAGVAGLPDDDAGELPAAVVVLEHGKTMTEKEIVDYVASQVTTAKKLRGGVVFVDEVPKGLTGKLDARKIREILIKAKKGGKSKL
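Purified P. pyralis luciferase, 10 nM final, with Km-level 10 uM D-luciferin and 10 uM ATP in 50 mM Tris acetate pH 7.5, 10 mM Mg acetate, 0.01% Tween-20, 0.05% BSA; 6-point qHTS titration about 60 µM downward; luminescence read.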
NPC1 promoter act: activators of NPC1 promoter | AID 485313 | Potency, µM (series often up to 9.22 µM), for the others: at the top dose activation, actives largely listed as activators | Huh7 NPC1 promoter luciferase reporter, 24 h | actives 2.4% (n = 320,000); also: % of control where 0% means no effect; nearly all actives have a fitted effect of over 60% in size
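Readout is luciferase luminescence, reflecting NPC1 promoter activation in stably transfected Huh7 cells after 24 h compound exposure at 37 °C in reduced-serum medium with 10% FBS.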
ELG1 genotox: induces genotoxicity in HEK293T cells with luciferase-tagged ELG1; HEK293T ELG1-luciferase reporter, luminescence, 16 h; Potency, µM (highest dose often 46 µM), for inactives: top-dose activity change, positive = activation, usual class: activators; actives 1.3% (n = 330,000); AID 504466; also: % of control where 0% means no effect; nearly all actives have a fitted effect of over 60% in size
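DMSO vehicle served as control against compound-treated ELG1-luciferase HEK293T cells; exposure lasted 16 hr at 37 °C and 5% CO2, followed by ONE-Glo luminescence detection after 30 min.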
SMN2 splice enh: increases expression of the SMN2 splice variant; Potency, µM (doses to about 46.1 µM), for inactives: at the highest dose activity change, positive = activation, most hits filed as activators; HEK293 SMN2-luciferase splicing reporter, luminescence, 30-36 h; AID 1458; actives 2.8% (n = 210,000); also: % of control where 0% means no effect; nearly all actives have a fitted effect of over 55% in size
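qHTS luciferase splicing reporter: luminescence rises when SMN2 exon 7 is included in transfected HEK293 cells. Compound exposure lasted 30-36 h at 37C, with 4.5 mM final sodium butyrate as control, followed by a ONE-Glo read.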
KinaseGlo FLuc: counter-screen: inhibitors of Kinase-Glo firefly luciferase; Q27757; Kinase-Glo luciferase, ATP luminescence, 8 min; Potency, µM (highest dose often 38.3 µM), for the others: top-dose activity change, negative = inhibition, actives largely listed as inhibitors; actives 0.28% (n = 200,000); AID 1379; also: % is scaled to controls: 0 for no effect and ±100 for the full control effect; nearly all actives have a fitted effect of over 60% in size
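Light output from Kinase-Glo luciferase with luciferin and 10 uM ATP in 50 mM imidazole pH 7.2, KCl, MgCl2, Tween 20, BSA; compound pin-delivered, 8-min ambient incubation, then luminescence read.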
Rab9 promoter act: Rab9 promoter activation | Huh7 Rab9 promoter-luciferase reporter, luminescence, 24 h | AID 485297 | Potency, µM (series often up to 9.22 µM), without a hit: top-dose activation, negative = inhibition, actives largely listed as activators | actives 2.8% (n = 320,000); also: % of control where 0% means no effect; nearly all actives have a fitted effect of over 60% in size
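Huh7 reporter line, Rab9 promoter upstream of luciferase. Compound exposure 24 h at 37 °C in reduced-serum medium with 10% FBS. Read-out: luminescence.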
* marks the source's active call; other numbers are inactive results; u = inconclusive; x = no result shown; [ ] = dose if it differs, or a comment. Shown are actives, neighbours in structure and some others; about 7.3% of the full set was active somewhere. Calls follow the shape of the dose curve; as a rule, active = well fitted curve in the direction sought with a large enough effect; inconclusive = small, poorly fitted or top-dose-only effect, or another doubt; inactive = no such curve, though single readings can be large; an effect the other way counts as inactive or inconclusive. Potency is read from the fitted curve at half-maximal effect.

SMILES | FLuc modulator | NPC1 promoter act | ELG1 genotox | SMN2 splice enh | KinaseGlo FLuc | Rab9 promoter act
CCOC(=O)N1CCN(S(=O)(=O)c2ccc(C(=O)N(CCN(CC)CC)c3nc4ccc(C)cc4s3)cc2)CC1 | -0.2% | -5.0% | 5.2% | x | x | 19.4%
Cc1ccccc1Nc1nnc(SCC(=O)NCc2cccs2)s1 | 4.1% | 1.2% | -1.2% | 3.1% | 2.6% | 1.2%
CCc1nc(NC(C)(C)C)c2cnn(-c3ccccc3)c2n1 | 19µM* | u | u | x | x | u
Cc1cnc(NC(=O)Nc2ccc(Cl)cc2)s1 | 4.78µM* | 14.4% | u | 173.4% | -2.0% | -31.3%
Cc1cccc(NC(=O)C(=O)NCCCc2ccccc2)c1 | u | u | 23.4% | 10µM* | -2.2% | u
O=c1c(-c2ccccc2)coc2c(CN3CCCC3)c(O)ccc12 | -0.1% | -2.4% | 1.0% | -17.0% | -1.6% | 0.4%
COc1cc(/C=N/N(C)c2ccccc2)cc(Cl)c1O | 13.5µM* | 23.8% | 11.8% | 3.3% | -0.5% | 6.2%
Cc1cccnc1NC(=O)COc1ccc2oc3c(c2c1)CCCC3 | u | -1.1% | 2.2% | -12.0% | 0.6% | 3.5%
C/C(CC(=O)Nc1cc(Cl)ccc1Cl)=N\NC(=O)COc1cccc(C)c1 | 0.1% | 2.0% | 5.1% | x | x | 3.5%
Cc1ccc(Cn2nc(C)c(C(=O)N3CCN(S(=O)(=O)/C=C/c4ccccc4)CC3)c2C)cc1 | 1.5% | -5.3% | -9.4% | x | x | -4.2%
CSc1ccc(/C=N/NC(=O)c2ccc(O)cc2)cc1 | 4.78µM* | u | u | u | 12.6µM* | 2.51µM*
COc1ccc(C(=O)c2c[nH]c(C(=O)NCCCn3ccnc3)c2)cc1 | -1.7% | 0.8% | 5.0% | -5.3% | 0.7% | 4.7%
COc1ccc(NC(=O)Nc2cc(C(C)(C)C)on2)cc1OC | 1.8% | -3.2% | -8.6% | x | x | -8.2%
CCCCC(=O)N1CCN(c2nc3c(C)c(C)ccc3s2)CC1 | 3.3% | x | x | x | x | x
Oc1ccc(/C=N/Nc2ccc3ccccc3c2)c(O)c1 | 19µM* | 8.9% | 18.6% | 7.2% | -0.7% | 1.3%
Cc1ccc(C)n1-c1cccc(S(=O)(=O)N2CCOCC2)c1 | 2.8% | -10.8% | 25.9µM* | 15.0% | -1.4% | -6.2%
CN(C)S(=O)(=O)N(CC(=O)Nc1ccc(Br)cc1F)c1ccccc1 | -13.9% | x | x | -8.1% | x | x
COC(=O)CSc1nnc(-c2ccccc2O)n1-c1ccc(C)cc1 | 3.1% | 10.2% | -5.3% | -8.6% | -0.6% | 2.1%
c1ccc(Cn2ccc(-c3cnc(-c4ccccc4)s3)n2)cc1 | 1.9µM* | 1.41µM* | u | x | -0.7% | 1.12µM*
CC(=O)Nc1cc2ccccc2oc1=O | 3.7% | 0.0% | -6.0% | -5.5% | 8.0% | -10.8%
O=C(/C=C/c1ccccc1[N+](=O)[O-])NNC(=O)c1ccncc1 | x | 3.8% | 0.2% | x | x | 2.3%
Cc1ccc(-c2nnc(SCC(=O)N/N=C/c3ccccc3C(=O)O)n2C2CCCCC2)cc1 | 2.9% | 14.4% | 2.6% | x | x | -1.1%
O=C(NC1CCCCC1)c1cccc(OCc2ccccc2)c1 | 0.7% | -1.9% | -5.0% | x | x | 2.5%
Cc1nc2cc(C(=O)O)ccc2s1 | 16.9µM* | 1.41µM* | u | 11.2µM* | 1.5% | 2.82µM*
CCN(CC)c1ccc2nc3c4ccccc4c(=O)cc-3oc2c1 | 0.477µM* | 0.562µM* | 0.82µM* | x | x | 1.12µM*
SMILES | FLuc modulator | NPC1 promoter act | ELG1 genotox | SMN2 splice enh | KinaseGlo FLuc | Rab9 promoter act
CC1=CC2=NC(=O)/C(=C\c3cc(C)n(-c4ccccc4)c3C)C(=N)N2O1 | 5.36µM* | 1.0% | -1.7% | 2.3%[1.84 µM] | -1.9% | 0.2%
CN(C(=S)NCCN1CCOCC1)C(c1ccccc1)c1ccccc1 | 0.0% | 0.3% | -7.3% | -31.5% | -0.1% | -2.1%
COCCNc1nnc(SCC(=O)Nc2nnc(-c3ccccc3)o2)s1 | 19µM* | -0.8% | 12.2% | x | x | -5.4%
Cc1ccc(C)c(N2CCN(C(=O)C3CCN(c4nc(-c5ccc(C(C)C)cc5)no4)CC3)CC2)c1 | 12µM* | x | x | x | x | x
CCN1CCN(c2cc(C)c3cc(NC(=O)c4cccc(OC)c4)ccc3n2)CC1 | 19µM* | 16.1% | 12.3% | x | x | 20.2%
CCCSC1=N/C(=C\C=C\c2ccco2)C(=O)S1 | 10.7µM* | -2.0% | -0.2% | -6.1% | 5.4% | 0.5%
Cc1c(C(=O)N2CCc3ccccc32)oc2c1C(=O)CC(C)(C)C2 | 8.49µM* | 24.2% | 3.26µM* | 12.6µM* | 0.1% | u
CCN(CC)c1ccc(/C=N/N2CCOCC2)cc1 | 8.49µM* | 3.55µM* | 7.31µM* | 22.4µM* | 6.4% | 3.16µM*
COc1ccc(OC)c(/C=C/c2nc3ccccc3[nH]c2=O)c1 | -10.7% | 7.2% | 7.9% | x | x | 5.7%
O=C(COC(=O)c1ccc(OC(F)F)cc1)NC(=O)NC1CCCC1 | 4.0% | -0.4% | 1.7% | x | x | -0.3%
COc1ccc(/C=N/NC(=O)c2ccc3c(c2)OCO3)c(C(=O)O)c1OC | -8.5% | -1.6% | 2.6% | x | x | 0.3%
COc1ccc(C(=O)OCC(=O)c2cc(OC)ccc2OC)c(OC)c1 | u | 1.8% | 1.5% | -6.5% | 0.6% | 0.4%
O=C1NCCCCC1NS(=O)(=O)c1ccc(Cl)cc1 (centres undefined) | -0.6% | -1.0% | 1.9% | x | x | -2.5%
c1ccc(CN2CCC(N3CCN(Cc4ccc5c(c4)OCO5)CC3)CC2)cc1 | 0.1% | -8.7% | -10.2% | x | x | -13.0%
Cc1cc(O)c(NC(=O)c2ccc(Br)o2)cc1C | u | 20.1% | u | 14.1µM* | -7.3% | 17.4%
CCc1nnc(NC(=O)C23CC4CC(CC(C4)C2)C3)s1 | 10.7µM* | u | u | x | x | u
Cc1ccc2nc(-c3ccc(NC(=O)CNC4CC4)cc3)sc2c1 | 2.69µM* | 0.631µM* | u | 2.24µM* | -1.0% | 0.282µM*
COc1ccc(Nc2cc(C(=O)NCCCN3CCOCC3)c3ccccc3n2)cc1 | u | -1.8% | -5.2% | x | x | -1.1%
O=C(NC(=S)Nc1ccccc1C(F)(F)F)c1ccccc1F | -11.9% | -2.1% | 5.4% | 13.2% | 3.5% | 1.1%
COc1cc(/C=N\NC(=O)c2ccc(-c3ccccc3)cc2)cc(Br)c1O | 10.7µM* | -0.1% | -10.6% | x | x | 4.9%
O=C(Cn1c(-c2cccs2)cc2cc(F)ccc21)N1CCCCC1 | 0.0% | x | x | x | x | x
